{"source": "PubChem BioAssay AID493248", "about": "(Broad Institute, 2011)", "note": "Out of some 2,300 compounds screened, about 1,400 (61%) were called active. About 7% were inconclusive and are not listed. The rule behind the calls is not given here. So high a share suggests a set chosen from earlier hits. A selection follows. Results with a measured potency or affinity are listed apart."}
{"molecular_target": "FAD-linked sulfhydryl oxidase ALR (Homo sapiens) (UniProt P55789)", "sequence (P55789 whole entry, looked up)": "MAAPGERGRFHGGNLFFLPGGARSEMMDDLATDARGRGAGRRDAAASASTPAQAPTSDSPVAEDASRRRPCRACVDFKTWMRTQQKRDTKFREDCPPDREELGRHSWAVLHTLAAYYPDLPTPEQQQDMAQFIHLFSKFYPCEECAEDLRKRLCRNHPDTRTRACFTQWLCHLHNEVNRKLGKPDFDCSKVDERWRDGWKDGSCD", "test": "ALR-catalysed DTT oxidation blockers – biochemical, H2O2 detection, luminescence, cherry-pick, dose response (AID 493248)", "settings": "purified ALR, H2O2 HRP-luminol luminescence; at 10 µM (top of the series)", "units": {"activity change, negative = inhibition": "%"}}
{"smiles": "O=C(CNc1ccccc1)N/N=C/c1c[nH]c2ccccc12", "activity change, negative = inhibition": -29.1}
{"smiles": "O=[N+]([O-])c1cccc(N/N=C/c2cccc(O)c2O)c1", "activity change, negative = inhibition": -6.94}
{"smiles": "Cn1c(CNc2ccc(F)cc2)nc2ccccc21", "activity change, negative = inhibition": 4.17}
{"smiles": "COc1ccc(Nc2nc(N)c3ccccc3n2)c(OC)c1", "activity change, negative = inhibition": -5.05}
{"smiles": "COc1ccc2nc3ccccc3nc2c1N", "activity change, negative = inhibition": 417}
{"smiles": "CCN1C(=O)c2cccc3c(N)ccc1c23", "activity change, negative = inhibition": -69.8}
{"smiles": "Cc1ccc(S(=O)(=O)NCC(=O)NCC2CCCCC2)cc1C", "activity change, negative = inhibition": 18.2}
{"smiles": "Cn1c(=O)[nH]c(=O)c2c1[nH]c(=S)n2Cc1ccccc1", "activity change, negative = inhibition": -58.1}
{"smiles": "Cc1cnc(C(=O)Nc2ccc(C(=O)N3CCCCC3)cc2)cn1", "activity change, negative = inhibition": 0.57}
{"smiles": "O=C(c1cc(-c2ccc(O)cc2)on1)N1CCCCCC1", "activity change, negative = inhibition": -103}
{"smiles": "C/C(=N\\NC(=O)c1csc2ccccc12)c1ccc(O)cc1", "activity change, negative = inhibition": -107}
{"smiles": "CC(C)(C)C(=O)NC1=NCCS1", "activity change, negative = inhibition": -0.254}
{"smiles": "COc1ccc(CNc2ccc(Br)cc2)cc1", "activity change, negative = inhibition": -0.843}
{"smiles": "C/C(=N\\Nc1ccccn1)c1ccc(OC(F)F)cc1", "activity change, negative = inhibition": 30.6}
{"smiles": "COc1cc(C(=O)n2nc(C)cc2C)ccc1O", "activity change, negative = inhibition": 108}
{"smiles": "CC(C)(C)NC(=O)C(Cc1ccccc1)NS(=O)(=O)c1ccc2c(c1)CCC(=O)N2", "note": "(stereo not given)", "activity change, negative = inhibition": -98.2}
{"smiles": "COc1c(Cl)cc(C(=O)NN)cc1Cl", "activity change, negative = inhibition": -36.3}
{"smiles": "Cc1ccc(-n2[nH]c(C)c(/C=N/NC(=O)c3ccc(O)cc3O)c2=O)cc1", "activity change, negative = inhibition": -40.4}
{"smiles": "NNC(=O)c1cc(O)c(O)c(O)c1", "activity change, negative = inhibition": 8.57}
{"smiles": "CCCc1cc(=O)[nH]c(SCc2cccnc2)n1", "activity change, negative = inhibition": -44.3}
{"smiles": "CC1(C)CN(c2ccccc2)N(C(=O)c2ccc(F)cc2)C1=O", "activity change, negative = inhibition": -46.1}
{"smiles": "COc1cc(/C=N/O)cc(Br)c1OC", "activity change, negative = inhibition": 21.8}
{"smiles": "CCN(CC)CC(=O)c1ccc(-c2ccccc2)cc1", "activity change, negative = inhibition": -34.7}
{"smiles": "CCc1ccccc1Nc1ccc(C(=O)O)cc1N", "activity change, negative = inhibition": -23}
{"smiles": "Oc1ccc(-c2cnns2)c(O)c1", "activity change, negative = inhibition": -104}
{"smiles": "N[C@@H](Cc1ccccc1)c1nnc(SCc2ccccc2Cl)o1", "activity change, negative = inhibition": -33.5}
{"smiles": "O=C(O)c1cc([N+](=O)[O-])c(Sc2nc3ccccc3[nH]2)c([N+](=O)[O-])c1", "activity change, negative = inhibition": -46.4}
{"smiles": "COc1cccc(NC(=O)c2c([N+](=O)[O-])cnn2C)c1", "activity change, negative = inhibition": -15.3}
{"smiles": "Nc1ccccc1C(O)(Cc1ccccc1)c1ccccc1", "note": "(stereo not given)", "activity change, negative = inhibition": -3.4}
{"smiles": "Fc1ccccc1Nc1n[nH]c(=S)s1", "activity change, negative = inhibition": -40.4}
{"smiles": "COc1cc(/C=N/Nc2ccc([N+](=O)[O-])cn2)cc(OC)c1O", "activity change, negative = inhibition": -73.9}
{"smiles": "C=C(C)C(=O)Nc1ccc(NC(C)C)cc1", "activity change, negative = inhibition": 266}
{"smiles": "CC(Nc1ccccc1)c1cc(Cl)ccc1O", "note": "(stereo not given)", "activity change, negative = inhibition": -48.4}
{"smiles": "COc1ccccc1N(Cc1ccccc1)S(=O)(=O)c1cc(C(=O)O)ccc1Cl", "activity change, negative = inhibition": -48.6}
{"smiles": "CN(C)Cc1c(O)ccc2c3c(c(=O)oc12)CCCCC3", "activity change, negative = inhibition": 148}
{"smiles": "Cc1ccc2c(CN3CCC(C(N)=O)CC3)cc(=O)oc2c1C", "activity change, negative = inhibition": -10.9}
{"smiles": "Cn1ccnc1SCc1cn2ccccc2n1", "activity change, negative = inhibition": -1.35}
{"smiles": "O=C(c1cc(-c2ccc(O)cc2)on1)N1CCN(c2ccccc2)CC1", "activity change, negative = inhibition": 418}
{"smiles": "S=c1[nH]ncn1NCc1ccc(Cl)cc1Cl", "activity change, negative = inhibition": -23.3}
{"smiles": "Cc1cc(-c2n[nH]c(=S)n2/N=C/c2cccc([N+](=O)[O-])c2)n[nH]1", "activity change, negative = inhibition": -55.9}
{"smiles": "COc1cc(/C=C2\\SC(=S)N(NC(=O)c3cccnc3)C2=O)ccc1O", "activity change, negative = inhibition": -97.7}
{"smiles": "Cc1nnc(Nc2ccc3c(c2)OCO3)c2ccccc12", "activity change, negative = inhibition": 20.5}
{"smiles": "Cc1csc2nc(CSc3ccc(Cl)cc3)cn12", "activity change, negative = inhibition": -28.1}
{"smiles": "c1ccc(Nc2c(-c3ccco3)nc3ccccn23)cc1", "activity change, negative = inhibition": -67}
{"smiles": "COc1ccc(-n2c(-c3ccc(OC)c(OC)c3)n[nH]c2=S)cc1", "activity change, negative = inhibition": -27}
{"smiles": "CCN1CC(c2ccccc2)C(c2ccc(Cl)cc2)=N1", "note": "(stereo not given)", "activity change, negative = inhibition": -26.4}
{"smiles": "O=C(Nc1cccs1)Nc1ccccc1Cl", "activity change, negative = inhibition": -59.6}
{"smiles": "CN1c2ccccc2Sc2cc(N)ccc21", "activity change, negative = inhibition": -71}
{"smiles": "CN(C)c1ccc(/C=N/OC(=O)Nc2ccccc2)cc1", "activity change, negative = inhibition": -22.3}
{"smiles": "O=C(O)C1C(c2ccccc2)C(C(=O)Oc2ccc(O)cc2)C1c1ccccc1", "note": "(stereo not given)", "activity change, negative = inhibition": -97.2}
{"smiles": "Fc1ccc(CN2C3=NCCN3c3ccccc32)cc1", "activity change, negative = inhibition": -38.3}
{"smiles": "CCCCN1C2=NC(c3ccccc3)CN2c2ccccc21", "note": "(stereo not given)", "activity change, negative = inhibition": -14}
{"smiles": "COc1cc(NC(=O)CN2C(=O)C(c3ccccc3)=NC2(C)C)cc(OC)c1", "activity change, negative = inhibition": -10}
{"smiles": "CCN(CC)S(=O)(=O)c1ccc(NC(=O)c2c(-c3ccccc3)noc2C)cc1", "activity change, negative = inhibition": -1.33}
{"smiles": "COc1cc(/C=N\\NC(=O)c2ccc(Cn3cc(Br)c([N+](=O)[O-])n3)o2)cc(OC)c1O", "activity change, negative = inhibition": -36.4}
{"smiles": "CC(C)CC1(C(=O)O)NC(c2ccccc2O)C2C(=O)N(C(C)C)C(=O)C21", "note": "(stereo not given)", "activity change, negative = inhibition": -7.77}
{"smiles": "COc1ccc(CN2C(=O)C3C4C=CC(C4)C3C2=O)cc1", "note": "(stereo not given)", "activity change, negative = inhibition": 24.9}
{"smiles": "COc1ccc(CNc2ccccc2)cc1Br", "activity change, negative = inhibition": -3.19}
{"smiles": "COc1ccc(NCc2ccc3c(c2)OCO3)cc1Cl", "activity change, negative = inhibition": -12.5}
{"smiles": "CCN(CC)c1ccc(NC(=O)CN2C(=O)CSc3ncccc32)c(C)c1", "activity change, negative = inhibition": -11.2}
{"smiles": "Cc1cc2nc3ccc(N(C)C)cc3nc2cc1N", "activity change, negative = inhibition": -98.1}
{"smiles": "CC1C/C(=N/NC(=O)c2cccc(F)c2)c2ccc(O)cc2C1", "note": "(stereo not given)", "activity change, negative = inhibition": -63.8}
{"smiles": "CNC(=O)CN1C(=O)c2ccccc2S1(=O)=O", "activity change, negative = inhibition": 14}
{"smiles": "CCN1CCn2c3c(c4cc(C)ccc42)CCCC31", "note": "(stereo not given)", "activity change, negative = inhibition": 32.6}
{"smiles": "COc1ccc(-c2csc(Cc3nnc4n3CCCCC4)n2)cc1OC", "activity change, negative = inhibition": -2.63}
{"smiles": "Cc1cccc(NNC(=O)C(=O)NNc2cccc(C)c2)c1", "activity change, negative = inhibition": -2.1}
{"smiles": "CCc1oc2ccccc2c1C(=O)c1cc(Br)c(O)c(Br)c1", "activity change, negative = inhibition": -16.5}
{"smiles": "COC(=O)c1c(N)sc2c1CC(C)(C)OC2", "activity change, negative = inhibition": 0.616}
{"smiles": "Cc1cc(C)cc(N(CC(=O)NCc2ccco2)S(=O)(=O)c2c(C)noc2C)c1", "activity change, negative = inhibition": -11.1}
{"smiles": "Cc1ccc(N(C)S(=O)(=O)c2cccc(C(=O)Nc3nnc(C4CC4)s3)c2)cc1", "activity change, negative = inhibition": 41.9}
{"smiles": "CCSc1nnc(NC(=O)C2CCCN(S(=O)(=O)c3cnc[nH]3)C2)s1", "note": "(stereo not given)", "activity change, negative = inhibition": 4.79}
{"smiles": "Cc1cc(C(=O)Nc2nc3c(C)cccc3s2)c(C)o1", "activity change, negative = inhibition": -29}
{"smiles": "COc1cccc(CNc2nc3ccccc3n2CCN2CCCCC2)c1", "activity change, negative = inhibition": 73.7}
{"smiles": "Cc1[nH]oc(=O)c1N=Nc1c(Cl)cccc1Cl", "activity change, negative = inhibition": -48.5}
{"smiles": "O=S(=O)(c1cccs1)n1cnc2ccccc21", "activity change, negative = inhibition": -2.54}
{"smiles": "Cc1cc(Cc2ccc(N)c(C)c2)ccc1N", "activity change, negative = inhibition": 12.8}
{"smiles": "C=CCSc1nnc2c(n1)OC(c1ccco1)Nc1ccccc1-2", "note": "(stereo not given)", "activity change, negative = inhibition": -91.3}
{"smiles": "COC(=O)c1ccn(CC(=O)NC2CCCCC2)n1", "activity change, negative = inhibition": -5.32}
{"smiles": "COc1cc(C(=S)NC2CCCCC2)ccc1O", "activity change, negative = inhibition": 99.8}
{"smiles": "CSc1nnc(-c2ccncc2)n1CCCN1CCCC1=O", "activity change, negative = inhibition": 69.3}
